# Assay outcomes: PubChem BioAssay, National Center for Advancing Translational Sciences (NCATS)
# Sampled rows, rich in hits. Any-hit rate of the full collection: about 1.1%.
# AmpC detergent – qHTS Inhibitors of AmpC Beta-Lactamase (assay with detergent). hit rate 0.041% among 370,000. AID 485294, 2010. Potency, µM (doses to about 114 µM), without a hit: at the highest dose activity change, negative = inhibition, most hits filed as inhibitors. AmpC hydrolysis of nitrocefin, absorbance 480 nm, 0.01% Triton. P00811;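 also: 0% = no-compound wells and -100% = no-enzyme wells; nearly all actives have a fitted effect of over 25% in size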
#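 AmpC (5.3 nM in the dispensed reagent) in 20 mM phosphate pH 7.0 with 0.01% (detergent screen) or 0.0001% Triton X-100 was preincubated with compounds for 15 min at room temperature. Nitrocefin was then added from an 800 uM solution, and hydrolysis was followed at 480 nm.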
# AMA1 RON2 block – qHTS for Inhibitors of AMA1-RON; Towards Development of Antimalarial Drug Lead: Primary Screen. Plasmodium falciparum AMA1 (3D7) - RON2 peptide interaction. AlphaScreen AMA1-biotinylated RON2 peptide binding. Potency, µM (top dose mostly 58.2 µM), for inactives: at the top dose activity change, negative = inhibition, actives largely listed as inhibitors. hit rate 0.2% among 360,000;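 also: 0% = vehicle wells and -100% = peptide control; nearly all actives have a fitted effect of over 45% in size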
#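 AMA1 (3D7) with his tag at 25 nM final met compounds first, then biotinylated RON2 peptide at 25 nM; detection used donor plus acceptor beads, 10 µg/mL apiece, read by AlphaScreen after 30 min at room temperature.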
# Giardia FBPA inh-1 – qHTS Assay for Inhibitors of Fructose-1,6-bisphosphate Aldolase from Giardia Lamblia. purified Giardia FBPA. Potency, µM (doses to about 59.6 µM), for the others: at the top dose activity, negative = inhibition, actives largely listed as inhibitors. A8B2U2. hit rate 0.71% among 290,000; also: nearly all actives have a fitted effect of over 55% in size
# Target sequence (A8B2U2 whole entry, looked up): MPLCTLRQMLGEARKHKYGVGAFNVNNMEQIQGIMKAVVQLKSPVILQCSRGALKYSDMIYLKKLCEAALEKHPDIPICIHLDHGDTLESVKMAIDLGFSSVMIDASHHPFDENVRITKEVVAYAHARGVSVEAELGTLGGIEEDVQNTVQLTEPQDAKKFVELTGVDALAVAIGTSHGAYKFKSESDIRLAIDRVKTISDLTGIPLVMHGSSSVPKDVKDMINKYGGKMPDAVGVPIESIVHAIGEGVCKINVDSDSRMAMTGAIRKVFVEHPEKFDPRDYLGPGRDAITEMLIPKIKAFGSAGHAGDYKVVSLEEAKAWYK
#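 Giardia FBPA (40 nM reagent) was preincubated 10 min at RT with compound (up to 57.5 uM final), then substrate plus GAPDH/TPI/NAD/arsenate coupling system with diaphorase/resazurin was added; resorufin fluorescence (525/598 nm) was read after 20 min.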
# AmpC inh no detg – qHTS Inhibitors of AmpC Beta-Lactamase (assay without detergent); AmpC nitrocefin hydrolysis, absorbance 480 nm, 0.0001% Triton; Potency, µM (highest dose often 57.1 µM), for inactives: at the top dose activity change, negative = inhibition, actives largely listed as inhibitors; hit rate 0.52% among 330,000; P00811;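 also: plate controls were no compound for no effect and no enzyme for full effect; nearly all actives have a fitted effect of over 20% in size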
#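 AmpC (5.3 nM in the dispensed reagent) in 20 mM phosphate pH 7.0 with 0.01% (detergent screen) or 0.0001% Triton X-100 was preincubated with compounds for 15 min at room temperature. Nitrocefin was then added from an 800 uM solution, and hydrolysis was followed at 480 nm.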
# Giardia growth – qHTS Assay for Inhibitors of Fructose-1,6-bisphosphate Aldolase from Giardia Lamblia: Giardia lamblia growth inhibition; shares compounds with Giardia FBPA inh-1; Giardia lamblia trophozoite growth inhibition; Potency, µM (top dose mostly 57.5 µM), without a hit: at the highest dose activity change, negative = inhibition, hits mostly inhibitors; hit rate 5% among 1,500;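 also: trophozoites exposed to compound for 48 h at 37 °C; nearly all actives have a fitted effect of over 70% in size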
# Mammal cell tox – qHTS Assay for Inhibitors of Fructose-1,6-bisphosphate Aldolase from Giardia Lamblia: Mammalian cellular toxicity | AID 2786, 2010 | shares compounds with Giardia FBPA inh-1 | hit rate 4% among 1,500 | mammalian cell viability counter-screen, qHTS | Potency, µM (titrated, usually from 57.5 µM), for the others: at the top dose viability change, negative = toxicity, hits mostly inhibitors;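 also: Chinese hamster ovary cells used as mammalian cytotoxicity surrogate; viability measured as cellular ATP by luminescence; compound exposure lasted 48 h before reading; nearly all actives have a fitted effect of over 60% in size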
# Giardia FBPA inh-2 – qHTS Assay for Inhibitors of Fructose-1,6-bisphosphate Aldolase from Giardia Lamblia: Primary screen confirmation | shares compounds with Giardia FBPA inh-1 | purified Giardia aldolase enzyme activity, qHTS | Potency, µM (top dose mostly 57.5 µM), for the others: at the top dose activity change, negative = inhibition, hits mostly inhibitors | hit rate 5% among 1,500 | AID 2787, 2010; also: nearly all actives have a fitted effect of over 45% in size
# Rabbit FBPA inh – qHTS Assay for Inhibitors of Fructose-1,6-bisphosphate Aldolase from Giardia Lamblia: Rabbit FBPA Selectivity | hit rate 4% among 1,500 | AID 2794, 2010 | Potency, µM (highest dose often 57.5 µM), for the others: at the highest dose activity, negative = inhibition, usual class: inhibitors | Rabbit muscle FBPA enzyme inhibition, selectivity counter-screen | shares compounds with Giardia FBPA inh-1; also: nearly all actives have a fitted effect of over 60% in size
# Target sequence (P00883 whole entry, looked up): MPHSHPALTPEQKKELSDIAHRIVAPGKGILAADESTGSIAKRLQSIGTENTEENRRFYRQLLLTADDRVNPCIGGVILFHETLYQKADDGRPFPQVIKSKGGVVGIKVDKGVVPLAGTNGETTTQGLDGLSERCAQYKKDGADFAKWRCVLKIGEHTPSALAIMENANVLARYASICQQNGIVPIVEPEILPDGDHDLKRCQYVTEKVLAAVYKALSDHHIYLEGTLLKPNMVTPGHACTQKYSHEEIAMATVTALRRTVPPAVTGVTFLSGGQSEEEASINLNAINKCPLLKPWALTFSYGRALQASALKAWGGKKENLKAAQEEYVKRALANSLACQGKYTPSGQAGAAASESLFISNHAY
# GAPDH coupling – qHTS Assay for Inhibitors of Fructose-1,6-bisphosphate Aldolase from Giardia Lamblia: Coupling assay counterscreen confirmation; Potency, µM (highest dose often 57.5 µM), inactives show at the top dose activity change, negative = inhibition, actives largely listed as inhibitors; shares compounds with Giardia FBPA inh-1; GAPDH coupling enzyme counterscreen, biochemical, qHTS; hit rate 6% among 1,500; also: nearly all actives have a fitted effect of over 55% in size
# * = called active by the depositor; ? = inconclusive; · = no result shown; [ ] = dose if it differs, or a comment. Calls follow the shape of the dose curve; as a rule, active = well fitted curve in the direction sought with a large enough effect; inconclusive = small, poorly fitted or top-dose-only effect, or another doubt; inactive = no such curve, though single readings can be large; an effect the other way counts as inactive or inconclusive. Unless noted, % is scaled to controls: 0 for no effect and ±100 for the full control effect; potency is read from the fitted curve at half-maximal effect.
SMILES,AmpC detergent,AMA1 RON2 block,Giardia FBPA inh-1,AmpC inh no detg,Giardia growth,Mammal cell tox,Giardia FBPA inh-2,Rabbit FBPA inh,GAPDH coupling
CC1=C(c2ccc(F)cc2)S(=O)(=O)N=C1N1CCC(C(=O)NCCc2ccco2)CC1,-2%,·,·,·,·,·,·,·,·
CC[C@@]12CCCN3CCc4c(n(c5ccccc45)C(=O)C1)[C@H]32,·,·,3%[21.7 µM],·,·,·,·,·,·
CC1(C(=O)NS(=O)(=O)c2cccs2)CCN1C(=O)CC1CCCC1 (centres undefined),·,-1%,·,·,·,·,·,·,·
CCN(c1ccccc1)S(=O)(=O)c1ccc(C(=O)Nc2nnc(C3CC3)o2)cc1,-15%,74%,8.9µM*,-44%,45µM*,-19%,-1%,12%,5%
CCCOc1ccc(C(=O)Nc2cc(-c3nc4ccccc4[nH]3)ccc2C)cc1,12%,·,·,·,·,·,·,·,·
Cc1ccc(NC(=S)Nn2cnnc2)cc1,-4%,6%,16µM*,-8%,?,7%,4%,7%,18%
Cc1ccc([C@H]2C[C@@H](O)[C@H](n3cc(C4CC4)nn3)CN2C(=O)C2CCCCC2)cc1,·,6%,·,·,·,·,·,·,·
CC(=O)Nc1ccc(C(=O)N2CCCC(c3cc(C(=O)Nc4ccccc4)no3)C2)cc1 (centres undefined),·,-1%,·,·,·,·,·,·,·
COc1cccc(CN2CCN(Cc3ccccc3C(F)(F)F)CC2)c1,-10%,?,?,22%,·,·,·,·,·
O=C(NN=Cc1ccc(O)c(O)c1)c1ccccc1,·,9%,·,·,·,·,·,·,·
CCc1c(C)c(C#N)c2nc3ccccc3n2c1Nc1cccc(C(F)(F)F)c1,0%,·,·,·,·,·,·,·,·
O=C(O)CCCC[C@H]1SC[C@H]2NC(=O)N[C@@H]21,·,·,0%[21.7 µM],·,·,·,·,·,·
COC(=O)C1=C(O)/C(=C\c2cc(C)n(-c3ccccc3F)c2C)N=C1C,-9%,-5%,13µM*,-17%,-14%,-2%,-18%,-22%,-26%
COc1cc(/C=C2\SC(=S)N(Nc3ccccc3)C2=O)ccc1O,-13%,?,2%,-21%,·,·,·,·,·
CCC(C)(C)C1CCC(=NNc2nc3ccccc3[nH]2)CC1 (centres undefined),-3%,85%,1%,-30%,·,·,·,·,·
COc1ccc(NC(=O)C(NCC(C)C)c2ccccc2)cc1Cl (centres undefined),2%,-17%,14µM*,-23%,?,2%,8%,20%,2%
N#Cc1cccc(N2[C@@H](Cc3cc4ccccc4n3Cc3ccccc3)COC[C@H]2Cc2ccc3ccccc3c2)c1,·,-5%,·,·,·,·,·,·,·
COCCN(C(=S)Nc1ccc(OC)c(Cl)c1)C1CCN(C(C)C)CC1,5%,-7%,11µM*,-22%,?,-3%,-9%,-1%,-3%
Cc1cc(C)nc(N2N=C(C(F)(F)F)CC2=O)n1,-2%,13%,11µM*,0%,14%,14%,6%,-5%,9%
C(=C\c1ccccc1)/CN1CCN(Cc2ccc3c(c2)OCO3)CC1,?,?,7.9µM*,-32%,-20%,7%,9%,0%,17%
CC1=NN(c2ccccc2)C(=O)/C1=C/N(C)C,-1%,3%,-28%,-17%,·,·,·,·,·
COc1cccc(NC2=C(C#N)C(=O)NC(c3cccc(OC)c3O)S2)c1 (centres undefined),1%,22%,16µM*,-33%,?,3%,?,-2%,-25%
Cc1ccccc1/C=N/n1c(-c2ccccn2)n[nH]c1=S,-10%,5%,4µM*,-5%,4%[38.3 µM],-8%,-15%,-17%,-17%
Cc1ccc(C(=O)NNC(=S)NC(=O)c2ccc(Cl)cc2Cl)cc1,-8%,50%,?,-36%,-33%[38.3 µM],?,10%,4%,11%
Cc1cc(C)c(-n2[nH]nnc2=S)c(C)c1,1%,-2%,14µM*,-18%,8%[10.4 µM],14%,5%,6%,10%
SMILES,AmpC detergent,AMA1 RON2 block,Giardia FBPA inh-1,AmpC inh no detg,Giardia growth,Mammal cell tox,Giardia FBPA inh-2,Rabbit FBPA inh,GAPDH coupling
CNc1nc(-c2ccccc2)[n+](-c2ccc(C)cc2)s1,0%,-25%,13µM*,-10%,?,-15%,?,10µM*,6%
NS(=O)(=O)c1cccc(NC(=S)NC(=O)c2cccc([N+](=O)[O-])c2)c1,3%,60%,18µM*,-25%,3%[10.4 µM],2%,1%,3%,5%
COc1ccc(C)cc1NC(=O)C1CCC(CNS(=O)(=O)c2ccc3c(c2)CCCC(=O)N3)CC1 (centres undefined),3%,·,·,·,·,·,·,·,·
CC(C)C(CCNC1CCN(C)CC1)c1ccc(Cl)cc1 (centres undefined),-1%,-14%,?,18%,·,·,·,·,·
CC(=O)c1c(C)nc(-c2ccc(Cl)cc2)nc1N,5%,-10%,5µM*,-13%,-29%[38.3 µM],4%,9%,15%,0%
O=C1c2ccccc2C(=O)N1CCCN1C(=O)c2ccccc2C1=O,·,4%,·,·,·,·,·,·,·
Cn1c2cc(Br)sc2c2cnn(Cc3c(F)cccc3Cl)c(=O)c21,-11%,·,·,-24%,·,·,·,·,·
O=C(NC(=S)N1CCCCC1)c1csc([N+](=O)[O-])c1,0%,39%,13µM*,-10%,1µM*,-3%,-2%,5%,10%
